# Compound activity deposited in PubChem BioAssay by several laboratories.
# Shown are actives, neighbours in structure and some others; about 4.6% of the full set was active somewhere.
# tim23-1 inh: growth inhibitors of tim23-1 mutant yeast, primary screen, luminescence, uHTS | 1.3% of 330,000 active | inhibition, % at 20 µM | S. cerevisiae tim23-1 growth, BacTiter-Glo luminescence, 24 h | AID 463212, 2010;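 active = growth inhibition of the mutant yeast at or above 50%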;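 note: temperature-sensitive mutant grown at 25 °C; plate controls were DMSO-treated mutant yeast for no effect and medium wells lacking yeast for full effect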
# V-ATPase pH: regulators of yeast V-ATPase proton pumping, primary screen, pHLuorin cytosolic pH fluorescence; S. cerevisiae; 0.37% of 350,000 active; response, % at 10 µM; in the data active = response mostly above about 7.3%, no sharp cut-off; inactive = mostly below about 5.4%; note: actives read high
# TIM10 inh: growth inhibitors of isogenic TIM10 control yeast, primary screen, counter-screen for tim10-1 yeast inhibitor project, luminescence, uHTS | S. cerevisiae TIM10 strain growth, BacTiter-Glo luminescence, 24 h | inhibition, % at 10 µM | 1.4% of 330,000 active;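 active = inhibition of 40% or more at the single tested concentration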;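 note: wild-type TIM10 isogenic control strain grown at permissive 25 °C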
# PfHsp90 set2: growth inhibition of PfHsp90-expressing yeast, primary screen, antimalarial PfHsp90 inhibitor project, S. cerevisiae, BacTiter-Glo luminescence, single point, set 2; BacTiter-Glo ATP, 48 h; yeast lacking PDR1 and PDR3 efflux regulators; 0.32% of 310,000 active; AID 504621, 2011; inhibition, % at 9.4 µM;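 active = every replicate shows inhibition above about 80%, whatever the replicate mean, limit read from the data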;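 note: 0% = DMSO neutral controls and 100% = 20 µM radicicol positive controls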
# tim10-1 inh: growth inhibitors of tim10-1 mutant yeast, primary screen, luminescence, uHTS. S. cerevisiae tim10-1 ts strain growth, BacTiter-Glo, 24 h. 2.2% of 330,000 active. inhibition, % at 20 µM;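 active = inhibition of at least 40%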;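 note: mutant grown at 25 °C; 0% = DMSO wells with yeast and 100% = wells holding no yeast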
# SKKanGAS inh: S. pyogenes SKKanGAS growth inhibitors in kanamycin, primary screen, streptokinase expression inhibitor project, SKKanGAS strain, BacTiter-Glo luminescence | 6 h | inhibition, % at 7.5 µM | 1.3% of 300,000 active | AID 1662, 2009;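 active = mean replicate score, as percent of positive control median, at least 50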;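 note: strain carries kanamycin resistance gene driven by streptokinase promoter and grows in 40 µg/ml kanamycin; loss of luminescence reflects streptokinase promoter inhibition or plain growth inhibition; 0% = median of DMSO wells and 100% = positive control at its reference dose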
# tim23-1 confirm: tim23-1 mutant yeast growth inhibitors, confirmation, luminescence, single concentration; inhibition, % at 20 µM; AID 463218, 2010; shares compounds with tim23-1 inh; 83% of 4,400 active; S. cerevisiae tim23-1 growth, BacTiter-Glo luminescence, 24 h;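 active = inhibition above about 39% in either of two replicate wells at 20 µM, limit read from the data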;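 note: temperature-sensitive tim23-1 mutant grown at 25 °C; 0% = DMSO wells with yeast and 100% = medium wells without yeast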
# * = called active by the depositor; nt = not tested or not shown.
SMILES,tim23-1 inh,V-ATPase pH,TIM10 inh,PfHsp90 set2,tim10-1 inh,SKKanGAS inh,tim23-1 confirm
CC1CCN(S(=O)(=O)c2ccc(NC(=O)c3ccccc3F)cc2)CC1,52*,-5,31,10,35,1,45*
Cc1ccc(-c2nnc(SCC(=O)Nc3cccc(C(=O)N4CCOCC4)c3)n2C)cc1,5,6,0,-40,4,-4,nt
COc1ccc(N2CC(C(=O)Nc3ccc(S(=O)(=O)Nc4nccs4)cc3)CC2=O)c(OC)c1 (stereo not drawn),14,3,4,-8,13,nt,nt
CCc1sc(C(=O)Nc2nccs2)cc1C,54*,-3,6,-4,25,59*,58*
COc1ccccc1[C@H]1C(c2ccc(F)cc2)=NN(c2ccccc2)[C@@H]1CO,55*,3,12,-3,22,nt,39
CCC(Oc1ccccc1)C(=O)Nc1ccc(S(=O)(=O)Nc2cnc3ccccc3n2)cc1 (stereo not drawn),8,0,-5,-35,5,6,nt
COc1ccc(-c2csc(Nc3cc(C)ccn3)n2)cc1OC,94*,0,18,-20,25,8,31
CC(C)(C)N1C(=O)[C@H]2[C@@H](c3ccc(Br)cc3)N3C(=O)N(c4cccc(Cl)c4)C(=O)[C@@]3(Cc3ccccc3)[C@H]2C1=O,1,3,-1,-2,7,2,nt
CC(=O)c1ccc(-c2ccc([C@H]3[C@H]4C=CC[C@@H](C)[C@@H]4C(=O)N3Cc3ccccc3)c(F)c2)cc1,20,2,6,-11,20,33,nt
CC(C)(C)c1nnc(N/N=C/c2ccccc2O)n(N)c1=O,62*,1,37,-22,34,24,47*
CCCn1c(=O)c(C(=O)NNC(=O)Cc2ccccc2)c(O)c2ccccc21,-18,2,4,-6,-28,36,nt
C=CCn1c(SCc2cc(=O)n3ccsc3n2)nc2cc(Cl)ccc2c1=O,55*,-3,29,42,27,-1,59*
COC(=O)c1ccc(NC(=O)CSc2nc(=O)n3cccc(C)c3n2)cc1,72*,-2,-9,nt,-15,-6,53*
COc1ccc(S(=O)(=O)N2CCN(Cc3cccc(OC)c3)CC2)cc1,55*,-1,21,10,25,1,43*
O=C(CC12CC3CC(CC(C3)C1)C2)N/N=C/c1ccc([N+](=O)[O-])o1,57*,1,36,-20,38,-16,37
S=C(NCCSCc1c(Cl)cccc1Cl)Nc1ccccc1,50*,-5,40,nt,35,nt,51*
Cc1ccc(C)c(Nc2c([N+](=O)[O-])c(=O)oc3ccccc23)c1,18,2,16,-7,4,0,nt
COc1ccc2c(c1)OC[C@H]1[C@H]2N2C(=O)c3cc(C)ccc3NC(=O)[C@@]2(C)[C@H]1c1ccccc1,51*,-2,-5,104*,8,nt,58*
O=c1[nH]c2ccc(NCc3ccccc3OCc3ccc(Cl)cc3)cc2[nH]1,31,2,-4,1,2,10,nt
Fc1ccc(CSc2nc3ccccc3[nH]2)c2ccccc12,56*,8,39,-44,32,50*,55*
CCOC(=O)c1cccc2c1-c1ccccc1/C2=N/O,71*,-3,33,-65,13,-5,54*
COc1ccc(NC(=O)C2CCN(S(=O)(=O)c3cn(C)nc3C)CC2)cc1,8,0,3,15,-7,0,nt
CCCCn1c(N)c(N(CCOC)C(=O)c2ccc(COc3ccccc3)o2)c(=O)[nH]c1=O,14,-3,6,25,6,-5,nt
Cc1ccc(-c2nnc(N3CCCCC3)c3ccccc23)cc1,54*,-4,36,12,38,-1,53*
COc1ccc(C(=O)CN2Cc3ccccc3C2=N)cc1,6,-3,7,-1,1,7,nt
SMILES,tim23-1 inh,V-ATPase pH,TIM10 inh,PfHsp90 set2,tim10-1 inh,SKKanGAS inh,tim23-1 confirm
Cc1ccc(/C=N\NC(=O)/C(=C\Nc2nccc(C)n2)NC(=O)c2ccccc2)cc1,4,-2,6,9,4,-3,nt
Clc1cc(Cl)cc(C2=NCCC(c3ccccc3)O2)c1 (stereo not drawn),13,nt,3,nt,23,-2,nt
CSc1nnc(C(C)(C)C)c(=O)n1/N=C/c1ccccc1,53*,5,33,8,25,-1,51*
Cc1ccc2oc(=O)c(-c3ccc(O)cc3)c(C)c2c1,52*,1,13,1,23,nt,47*
Cc1cc(C)c(C#N)c(SC(F)F)n1,10,5,8,-5,13,-3,nt
O=C(C(Cl)c1ccccc1)N1CCOCC1 (stereo not drawn),10,0,-8,-20,10,2,nt
Cc1cc(C)cc(NC(=O)CCn2cnc3cc(C)c(C)cc32)c1,13,-4,12,-15,-3,-6,nt
O=C(O)c1cccc(NS(=O)(=O)c2cc(S(=O)(=O)c3ccc(Cl)cc3)ccc2Cl)c1,3,-5,19,-12,4,-4,nt
Cc1nn(C)c(C(=O)N/N=C/c2cccc(Oc3ccccc3)c2)c1Br,52*,-2,18,nt,38,0,40*
Cc1cc(NC(=O)CN2CCc3ccccc3C2)nc2c1c(=O)oc1ccccc12,53*,1,30,-5,24,-1,62*
COc1ccc(COn2c(=O)c(C)[n+]([O-])c3ccccc32)cc1OC,89*,-3,5,15,10,-2,5
CCCN1C(=O)C(Cc2nc3ccccc3c(=O)n2-c2ccccc2)c2ccccc21 (stereo not drawn),51*,0,13,7,15,3,49*
COc1ccc(N2CCC(CNC(=S)Nc3ccc(C)cc3C)C2)cc1 (stereo not drawn),53*,-1,30,6,8,12,68*
CC(=O)NC1C(OCc2cccc(Br)c2)OC(COC(C)=O)C(OC(C)=O)C1OC(C)=O (stereo not drawn),93*,0,6,21,-6,-1,13
N#Cc1nc(-c2cccc3ccccc23)oc1NCC1CCCO1 (stereo not drawn),54*,1,33,nt,30,1,52*
CC(C)n1c2ccccc2c2nc3ccccc3nc21,51*,-1,20,-19,37,6,52*
CC(/C=N/NC(=O)c1cccs1)=C\c1ccco1,64*,-1,23,3,6,-9,71*
COC(=O)[C@@]1(C)[C@H]2C(=O)N(Cc3ccccc3)C(=O)[C@H]2[C@H]2CN=C(SCc3ccc(Cl)cc3)N21,51*,4,18,6,24,nt,30
CC1C(c2ccccc2)N(C)C(c2ccccc2)C(C)C1(O)C#Cc1ccccc1 (stereo not drawn),34,-9,34,-22,36,nt,nt
